These results are taken from PubChem BioAssay AID1611 (NINDS Approved Drug Screening Program, 2009).

The nature of this experiment: inducers of human heat shock response, cell-based, HSE luciferase (AID 1611). The settings on record: human cells, HSE-luciferase heat shock reporter; stronger effect = higher value.
In the case of `C[C@@H]1C[C@@H]([C@H](O)CC2CC(=O)NC(=O)C2)C(=O)[C@@H](C)C1`, the fold change is 0.84.

Regarding `N#CC(O[C@@H]1O[C@H](CO[C@@H]2O[C@H](CO)[C@@H](O)[C@H](O)[C@H]2O)[C@@H](O)[C@H](O)[C@H]1O)c1ccccc1` (stereo not given in full), the fold change amounted to 0.7.

Regarding `O=[N+]([O-])c1cc(O)c(O)c([N+](=O)[O-])c1`, the fold change was determined as 0.87.

For the compound `C=CCN1CC[C@]23c4c5ccc(O)c4OC2C(=O)CC[C@@]3(O)[C@H]1C5` (stereo not given in full), the fold change amounted to 1.1.

As to `CC(=O)Nc1cc([As](=O)(O)O)ccc1O`, the fold change is 0.73.

In the case of `C=C[C@H]1CN2CC[C@H]1C[C@@H]2[C@H](O)c1ccnc2ccccc12`, the fold change was 1.18.

In the case of `CC(=O)OC1CN2CCC1CC2` (stereo not given), the fold change was 0.77.

Regarding `CNC(C)(C)Cc1ccccc1`, the fold change was determined as 1.1.

Turning to `COc1cc([C@@H]2c3cc4c(cc3[C@H](O)[C@H]3COC(=O)[C@H]23)OCO4)cc(OC)c1OC`, the fold change was found to be 0.57.

As to `C[C@@H]([C@H](O)c1ccccc1)N(C)C`, the fold change is 1.08.

Consider `CCC1(CC)C(=O)C=CNC1=O`, for which the fold change turned out to be 1.24.

With `O=c1[nH]oc2c1CCNC2`, the fold change was 1.02.

Take `C#CC1(O)CCC2C3CCC4=CC(=O)CCC4(C)C3CCC21C` (stereo not given): the fold change was determined as 0.91.

Regarding `CNC(C)C(O)c1ccccc1` (stereo not given), the fold change stood at 0.96.

On to `CC(CCc1ccccc1)NC(C)C(O)c1ccc(O)cc1` (stereo not given), for which the fold change turned out to be 1.23.

As to `CNC1(c2ccccc2Cl)CCCCC1=O` (stereo not given), the fold change worked out at 1.39.

Regarding `Clc1ccc(COC(Cn2ccnc2)c2ccc(Cl)cc2Cl)c(Cl)c1` (stereo not given), the fold change worked out at 0.8.

As to `C[C@H](N)[C@H](O)c1ccc(O)c(O)c1`, the fold change turned out to be 1.53.

Turning to `O=P1(N(CCCl)CCCl)NCCCO1` (stereo not given), the fold change was determined as 0.79.

Consider `CC1[C@H](C)OC(=O)CC(O)CC(O)CC(O)CCC(O)C(O)C[C@]2(O)CC(O)C(C(=O)O)C(CC(OC3O[C@H](C)[C@@H](O)[C@H](N)[C@@H]3O)/C=C/C=C/C=C/C=C/CC/C=C/C=C/[C@H](C)[C@H]1O)O2` (stereo not given in full), for which the fold change came out at 1.2.

In the case of `[N-]=[N+]=CC(=O)OCC(N)C(=O)O` (stereo not given), the fold change was 1.29.

For `Cc1cc2c(C(C)C)c(O)c(O)c(C=O)c2c(O)c1-c1c(C)cc2c(C(C)C)c(O)c(O)c(C=O)c2c1O`, the fold change was found to be 0.95.

For the compound `C[C@H]1O[C@@H](O[C@H]2[C@@H](O)C[C@H](O[C@H]3[C@@H](O)C[C@H](O[C@H]4CC[C@]5(C)C6CC[C@]7(C)[C@@H](C8=CC(=O)OC8)CC[C@]7(O)C6CC[C@@H]5C4)O[C@@H]3C)O[C@@H]2C)C[C@H](O)[C@@H]1O` (stereo not given in full), the fold change came to 78.

As for `CC(=O)[O][Hg][c]1ccccc1`, the fold change is 1.14.

`CC(=O)C1=C(O)C2C3c4c[nH]c5cccc(c45)CC3C(C)(C)N2C1=O` (stereo not given): the fold change was 1.11.
